Most compounds without a hit are left out; they make up all but 11% or so of the library.
AMA1 RON2 block = inhibitors of Plasmodium falciparum AMA1-RON2 interaction | AlphaScreen AMA1-biotinylated RON2 peptide binding | Potency, µM (top dose mostly 58.2 µM), most hits filed as inhibitors | 360,000 tested, 0.2% active; further: nearly all actives have a fitted effect of over 45% in size
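AMA1 (3D7) with his tag at 25 nM final met compounds first, then biotinylated RON2 peptide at 25 nM; detection used donor plus acceptor beads, 10 µg/mL apiece, read by AlphaScreen after 30 min at room temperature.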
AmpC inh no detg = inhibitors of E. coli AmpC beta-lactamase without detergent | P00811 | AmpC nitrocefin hydrolysis, absorbance 480 nm, 0.0001% Triton | Potency, µM (titrated, usually from 57.1 µM), usual class: inhibitors | 330,000 tested, 0.52% active; further: nearly all actives have a fitted effect of over 20% in size
Target sequence (P00811 whole entry, looked up): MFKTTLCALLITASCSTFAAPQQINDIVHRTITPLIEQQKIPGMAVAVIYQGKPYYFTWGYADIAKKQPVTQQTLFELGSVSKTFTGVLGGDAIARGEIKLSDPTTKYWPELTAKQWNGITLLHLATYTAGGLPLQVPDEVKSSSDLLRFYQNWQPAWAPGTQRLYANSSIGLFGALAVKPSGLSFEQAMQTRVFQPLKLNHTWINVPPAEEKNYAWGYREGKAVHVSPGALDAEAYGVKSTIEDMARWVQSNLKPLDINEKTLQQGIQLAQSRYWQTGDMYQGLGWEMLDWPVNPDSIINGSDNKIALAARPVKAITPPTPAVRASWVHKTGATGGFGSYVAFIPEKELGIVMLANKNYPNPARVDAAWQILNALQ
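AmpC (5.3 nM in the dispensed reagent) in 20 mM phosphate pH 7.0 with 0.01% (detergent screen) or 0.0001% Triton X-100 was preincubated with compounds for 15 min at room temperature. Nitrocefin was then added from an 800 uM solution, and hydrolysis was followed at 480 nm.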
HCV inh = inhibitors of hepatitis C virus infection | Huh7.5.1 HCVcc-Cre infection, luciferase reporter, 44 h | Potency, µM (series often up to 41.8 µM), most hits filed as inhibitors | 340,000 tested, 3.4% active
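Cells seeded at 1,000/well and cultured 4 h, then compounds added followed by HCVcc-Cre virus (~0.5 moi). After 44 h further culture, luciferase substrate was added, plates held 15 min at room temperature, and luminescence read for 15 sec.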
Pf growth 96h = P. falciparum growth inhibition at 96 hour, primary screen for plastid delayed-death inhibitors | P. falciparum luciferase reporter growth, 96 h | Potency, µM (series often up to 28.7 µM), most hits filed as inhibitors | 320,000 tested, 6.9% active
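P. falciparum expressing integrated firefly luciferase grown in erythrocytes (2% hematocrit, 0.05% parasitemia final) with compounds for 96 hours at 37 C, 5% CO2. Growth inhibition read as loss of luminescence after adding luciferase detection reagent.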
Pf growth 48h = inhibits P. falciparum growth in the first generation, 48 h; P. falciparum luciferase growth in erythrocytes, 48 h; Potency, µM (series often up to 28.7 µM), usual class: inhibitors; 310,000 tested, 5.9% active; AID 504832
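Luciferase-expressing P. falciparum in infected erythrocytes (2% hematocrit, 0.1% parasitemia final) in RPMI 1640/0.5% Albumax were exposed to compound for 48 hours at 37 C, 5% CO2; growth read as luminescence.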
AmpC inh detg = AmpC beta-lactamase inhibition with detergent present; P00811; AmpC hydrolysis of nitrocefin, absorbance 480 nm, 0.01% Triton; Potency, µM (top dose mostly 114 µM), usual class: inhibitors; 370,000 tested, 0.041% active; further: nearly all actives have a fitted effect of over 25% in size
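AmpC (5.3 nM in the dispensed reagent) in 20 mM phosphate pH 7.0 with 0.01% (detergent screen) or 0.0001% Triton X-100 was preincubated with compounds for 15 min at room temperature. Nitrocefin was then added from an 800 uM solution, and hydrolysis was followed at 480 nm.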
Each line names hits and unclear results; the compound was inactive in the other large screens. The call rests on the fitted dose curve; in most records, active means well fitted curve in the direction sought with a large enough effect; inconclusive means small, poorly fitted or top-dose-only effect, or another doubt; inactive means no such curve, though single readings can be large; an effect the other way counts as inactive or inconclusive.

O=C(NC1(C(F)(F)F)NC(=O)N(CCc2ccccc2)C1=O)c1ccccc1Cl (stereo unspecified)	none (no result: AMA1 RON2 block, AmpC inh no detg, HCV inh, Pf growth 96h, Pf growth 48h)
CC1CCN(Cc2c(C(=O)N/N=C/c3ccccc3O)nnn2-c2nonc2N)CC1	HCV inh 3.5µM, Pf growth 48h inconclusive, AmpC inh detg inconclusive
O=C(Nc1ccc(N2CCCC2)c(Cl)c1)c1ccc(Br)o1	HCV inh inconclusive, Pf growth 96h 4.65µM, Pf growth 48h 4.65µM
COc1ccc(C2c3[nH]c4ccccc4c3C[C@H]3C(=O)N(c4ccccc4C(=O)N4CCC[C@H]4C(=O)O)C(=O)N23)cc1 (stereo partly specified)	Pf growth 96h inconclusive, Pf growth 48h 9.3µM
CCc1c(C)nc2ncnn2c1NCCc1ccccc1	HCV inh 28.2µM, Pf growth 96h inconclusive
CCOC(=O)c1ccc(Oc2nc(NC)nc(OC)n2)cc1	Pf growth 48h 13.1µM
O=C(CN1C(=O)NC2(CCCC2)C1=O)Nc1cc(Cl)ccc1N1CCCCC1	Pf growth 96h 13.1µM, Pf growth 48h inconclusive
Cc1cccc(N2CCN(C(=O)Cn3c(-c4cccs4)cc4ccccc43)CC2)c1C	none (no result: AMA1 RON2 block, AmpC inh no detg, HCV inh, Pf growth 96h, Pf growth 48h)
O=C(O)[C@@H]1CCCN1C(=O)c1ccccc1N1C(=O)[C@@H]2Cc3c([nH]c4ccccc34)C(c3cccc(Cl)c3)N2C1=O (stereo partly specified)	Pf growth 96h 10µM, Pf growth 48h inconclusive, AmpC inh detg inconclusive
CCn1c(SCC(=O)Nc2ccc3c(c2)OCO3)nc2c(c1=O)SC(C)C2 (stereo unspecified)	AmpC inh no detg 2.82µM, Pf growth 96h inconclusive, Pf growth 48h inconclusive
Cc1ccccc1NC(=O)c1ccc([N+](=O)[O-])o1	HCV inh inconclusive, Pf growth 96h 3.7µM, Pf growth 48h 10.4µM
COc1ccc(C2c3[nH]c4ccccc4c3C[C@H]3C(=O)N(c4ccccc4C(=O)N4CCC[C@@H]4C(=O)O)C(=O)N23)cc1 (stereo partly specified)	Pf growth 96h inconclusive, Pf growth 48h 12µM
CN1CCN(C(=S)c2ccc(-c3cccc(Cl)c3Cl)o2)CC1	AMA1 RON2 block 14.1µM, HCV inh inconclusive, AmpC inh detg inconclusive
CCC(C)(C)NC(=O)C(c1ccc(F)cc1)N(Cc1ccccc1)C(=O)c1cnccn1 (stereo unspecified)	HCV inh 1.4µM, Pf growth 48h inconclusive
COc1ccccc1C(O)(C(=O)NNc1cccc(C)c1)c1ccccc1OC	Pf growth 96h 2.62µM
COc1ccc(C2CC(=O)c3cc(-c4nc(-c5ccc(Cl)cc5)cs4)c(=O)[nH]c3C2)cc1OC (stereo unspecified)	none (no result: AMA1 RON2 block, AmpC inh no detg, HCV inh, Pf growth 96h, Pf growth 48h)
CCC(=O)Nc1cc(-c2cn3cccnc3n2)ccc1OC	none (no result: AMA1 RON2 block, AmpC inh no detg, HCV inh, Pf growth 96h, Pf growth 48h)
O=C(O)CCN1C(=O)c2ccc(NC(=O)CCc3ccccc3)cc2C1=O	Pf growth 96h 12µM
Cc1cc(Cl)c(OCCOCCN2CCC(C)CC2)c(Br)c1	HCV inh inconclusive, Pf growth 96h 12µM, Pf growth 48h inconclusive
CCO[C@@H]1OC(C(=O)N2CCOCC2)=C[C@H](c2cn(C(C)=O)c3ccccc23)[C@H]1CCCO	none
O=C(NCCN1CCOCC1)c1ccc2c(c1)N(Cc1c(F)cccc1Cl)C(=O)c1ccccc1S2	HCV inh inconclusive, Pf growth 96h 9.28µM, Pf growth 48h 13.1µM
COc1ccc(/C=C2\SC(=S)N(CCCC(=O)N3CCOCC3)C2=O)cc1	none (no result: AmpC inh no detg, Pf growth 96h, Pf growth 48h, AmpC inh detg)
CCN(CC)c1nc(Nc2ccccc2)nc(Oc2ccc(C(=O)OC)cc2)n1	HCV inh inconclusive
CC(=O)N1c2ccccc2C(=O)C1N1CCN(c2cccc(C)c2C)CC1 (stereo unspecified)	none (no result: AMA1 RON2 block, AmpC inh no detg, HCV inh, Pf growth 96h, Pf growth 48h)
Cc1cc(=O)n2[nH]c(-c3ccc(C(C)(C)C)cc3)cc2n1	HCV inh 10µM, Pf growth 96h 4.7µM, Pf growth 48h 2.9µM
O=C(Nc1ccc(F)c(Cl)c1)C1CCCN1S(=O)(=O)c1ccc(F)cc1 (stereo unspecified)	none (no result: AMA1 RON2 block, AmpC inh no detg, HCV inh, Pf growth 96h, Pf growth 48h)
Cc1cc(=O)[nH]c(SCCc2ccccc2)n1	none
N#Cc1ccccc1S(=O)(=O)N1CCCC(c2nc3c(nnn3Cc3cccc(Cl)c3)c(=O)[nH]2)C1 (stereo unspecified)	none (no result: AMA1 RON2 block, AmpC inh no detg, HCV inh, Pf growth 96h, Pf growth 48h)
CC(C)CCn1c(=O)c2sccc2n2c(CCCC(=O)NCc3ccc(F)cc3)nnc12	none (no result: AMA1 RON2 block, AmpC inh no detg, HCV inh, Pf growth 96h, Pf growth 48h)
CC(=O)NC(CCS(C)(=O)=O)C(=O)Nc1cc(Cl)ccc1Cl (stereo unspecified)	none
Cn1ncnc2c(=O)n(C)c(=O)nc1-2	HCV inh 0.5µM, Pf growth 48h 0.93µM, AmpC inh detg inconclusive
Cc1c(-c2nsc(NC(=O)c3cccs3)n2)nnn1-c1ccc(F)cc1	none (no result: AMA1 RON2 block, AmpC inh no detg, HCV inh, Pf growth 96h, Pf growth 48h)
Cc1c(C(=O)Nc2nccs2)sc2nc(-c3cccs3)cc(C(F)(F)F)c12	HCV inh 11.2µM, Pf growth 96h inconclusive, Pf growth 48h inconclusive
CCc1ccc(-n2nc(CO)c(C(=O)NCCCc3ccccc3)n2)cc1	none (no result: AMA1 RON2 block, AmpC inh no detg, HCV inh, Pf growth 96h, Pf growth 48h)
CCOc1ccc(NC(=O)NCCN2CCN(c3cccc(C)c3C)CC2)cc1	HCV inh inconclusive
CC1=NN(c2nc3ccccc3[nH]2)C(=O)C1Cc1ccccc1 (stereo unspecified)	HCV inh 3.55µM, Pf growth 96h 4.15µM, Pf growth 48h 2.62µM
Cc1ccc(Cl)cc1N1CCN(C(=O)Cn2cnc3nc4c(cc3c2=O)CCCC4)CC1	none (no result: AMA1 RON2 block, AmpC inh no detg, HCV inh, Pf growth 96h, Pf growth 48h)
COc1ccc(N2CCN(C(=O)c3cn(C)c4ccc(S(=O)(=O)N(C)C5CCCCC5)cc4c3=O)CC2)cc1	none (no result: AMA1 RON2 block, AmpC inh no detg, HCV inh, Pf growth 96h, Pf growth 48h)

Screens: PubChem, National Center for Advancing Translational Sciences (NCATS)
